Source: PubChem BioAssay (NCATS)
Inconclusive results are not listed. Activity calls are given as the source filed them. Unless noted, calls come from the whole dose curve; as a rule, active = well fitted curve in either direction with a large enough effect (not every such curve was filed as active); inconclusive = small, poorly fitted or top-dose-only effect, or another doubt; inactive = flat fitted curve, though single readings scatter.

What was measured:
[1] = target: Lysosomal acid glucosylceramidase (Homo sapiens) (UniProt P04062); experiment: Glucocerebrosidase-p2 (AID 348; in the data active = potency below about 10 µM; note: potency is the fitted concentration of half-maximal effect); settings: purified GBA, blue fluorogenic substrate, 40 min
Method in brief: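 Compounds titrated from 0.6 nM upwards against 0.2 nM enzyme in pH 5.9 citric acid/KH2PO4, taurocholate, tween-20; blue fluorogenic substrate 80 uM, 40 min room temperature, stopped and read Ex 365/Em 440 for AC50.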

[2] = AP1 Signaling Pathway (AID 357); settings: ME-180 AP-1-bla reporter, EGF-induced, beta-lactamase ratio, 5 h; at 7.69 µM (top of the series) unless noted;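 note: ME-180 reporter cells stimulated with EGF at its EC50 level; % is set by controls: 0 for no effect and ±100 for the full control effect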
Method in brief: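 Read-out was the 460nm/530nm emission ratio (excitation 405nm) after CCF4 loading for 2.5 hours at room temperature. Cells carried an AP-1-driven beta-lactamase reporter, were stimulated with EC50 EGF plus compound for 5 hours, and AC50 values came from titrations.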

[3] = NFAT Signaling Pathway (AID 444); settings: Jurkat NFAT-bla M1, carbachol, beta-lactamase ratio, 5 h; at 7.69 µM (top of the series) unless noted;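 note: carbachol stimulus at about its EC50 of 1 µM final; % is set by controls: 0 for no effect and ±100 for the full control effect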
Method in brief: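 Jurkat cells carrying an NFAT-driven β-lactamase reporter and co-transfected muscarinic M1 receptor were treated with compound plus carbachol (1 uM final, an EC50 level) for 5 h at 37 °C. CCF4 loading followed for 1 h at RT; 460/530 nm ratio gave %activity.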

[4] = target: Glucocorticoid receptor (Homo sapiens) (UniProt P04150); experiment: GR-GFP Redistribution (AID 450;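 active = compounds whose dose series gives a full or clear partial fitted curve of increased nuclear translocation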; note: potency is the fitted concentration of half-maximal effect); settings: U2OS GR-GFP nuclear translocation, laser cytometry, 2 h
[5] = target: Glucocorticoid receptor (Homo sapiens) (UniProt P04150); experiment: GR-EFC Redistribution (AID 451; calls by dose curve; note: potency is the fitted concentration of half-maximal effect); settings: CHO-K1 GR-EFC translocation, beta-gal luminescence, 2 h
Method in brief: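 CHO-K1 cells stably expressing nuclear-localized β-gal enzyme acceptor and GR fused C-terminally to the enzyme donor fragment; ligand-driven nuclear translocation restores β-gal by complementation. Compounds titrated up to 46 uM final, 2 h at 37 °C; luminescence read.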

[6] = target: Mitogen-activated protein kinase 10 (Mus musculus) (UniProt Q61831); experiment: JNK3 AlphaScreen Assay (AID 530); settings: JNK3 lysate, c-Jun phosphorylation; series mostly up to 57.1 µM;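 note: kinase came from lysate of stimulated human HepG2 cells; signal reports phosphorylation of biotinylated GST-cJun 1-79 at Ser73 with 10 µM ATP; % is set by controls: 0 for no effect and ±100 for the full control effect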
Method in brief: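 JNK3 came from HepG2 lysates pre-activated with IL-1beta and TNF-alpha and phosphorylated biotinylated GST-cJun (1-79) at 10 uM ATP, pH 7.6, room temperature. Compounds were titrated. AlphaScreen signal used anti-phospho-cJun (Ser73) antibody.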

[7] = target: 3',5'-cyclic-AMP phosphodiesterase 4B (Homo sapiens) (UniProt Q07343); experiment: qHTS Assay for Inhibitors of PDE-IV (AID 607; active = well fitted activation curve with a large enough effect in the main read-out, with a control signal flat, not every such curve was filed as active; note: % of control where 0% means no effect); settings: HEK293 ACTOne CNG channel cells, membrane potential fluorescence; series mostly up to 22.9 µM
Method in brief: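 ACTOne HEK293 cells carry a modified cAMP-gated CNG channel and express endogenous PDE4; plated 1000 cells/well, compounds up to 22.9 uM final. Membrane-potential dye fluorescence (ex 535/em 590) was read; parental cells received 10 uM forskolin + 100 uM RO 20-1724.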

[8] = Confirmation and Secondary Assay for Modulators of Hemoglobin Beta Chain Splicing at IVS2 654 locus (AID 910; active = well fitted curve in the direction sought with a large enough effect; an effect the other way counts as inactive or inconclusive;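 note: per-well total GFP intensity by laser scanning cytometry after 2-day treatment; % of control where 0% means no effect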); settings: HeLa EGFP-654 splicing reporter, GFP fluorescence, 48 h; series mostly up to 38.3 µM
Method in brief: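 HeLa cells stably carrying EGFP interrupted by mutant beta-globin IVS2-654 intron (CMV-driven) were treated with compound for 2 days at 37C; corrected splicing was scored as total peak GFP intensity per well (488 nm excitation, 500-520 nm emission).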

[9] = Confirmation and Secondary Assay for Modulators of Hemoglobin Beta Chain Splicing at IVS2 705 locus (AID 930; active = well fitted curve in the direction sought with a large enough effect; an effect the other way counts as inactive or inconclusive;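 note: HeLa cells stably expressing the EGFP-705 splicing reporter; GFP fluorescence per well restored by corrected splicing of the IVS2-705 intron in EGFP; % of control where 0% means no effect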); settings: HeLa EGFP-705 splicing reporter, GFP fluorescence, 48 h; series mostly up to 38.3 µM
Method in brief: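 Assay measures total GFP intensity per well in HeLa EGFP-705 cells after 2 days with compound; mis-splicing normally truncates EGFP, so fluorescence indicates corrected splicing.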

[10] = qHTS Assay for Lipid Storage Modulators (AID 1519; calls by dose curve); settings: Drosophila S3 cells, BODIPY lipid droplet/cell ratio, laser cytometry, cells loaded with oleic acid; for activity change, negative = inhibition: at 57.5 µM (top of the series)
Method in brief: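 Cells seeded at 5,000 per well were treated with compounds over a concentration series and loaded with oleic acid (400 uM, as added). Lipid droplet fluorescence (488 nm excitation, 500-530 nm channel) was read by laser-scanning cytometry and normalized to 20 uM Triacsin C.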

[11] = Stat Signaling Pathway (AID 446); settings: ME-180 SIE beta-lactamase reporter, IL-6 stimulated, 5 h; at 7.69 µM (top of the series) unless noted;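 note: ME-180 cervical cancer cells given 40 pM IL-6 alongside compound; SIE-controlled beta-lactamase reporter measured as 460/530 nm FRET emission ratio; % is set by controls: 0 for no effect and ±100 for the full control effect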
Method in brief: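 ME-180 SIE-bla cells; overnight plating; cpd + IL-6 40 pM, 5 h, 37 C; LiveBLAzer 2.5 h RT; 460/530 nm emission ratio. Normalized to 300 pM IL-6 and 125 nM JAK inhibitor controls.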

[12] = target: Ubiquitin carboxyl-terminal hydrolase 1 (Homo sapiens) (UniProt O94782); experiment: Inhibitors of USP1/UAF1: Pilot qHTS (AID 504865; active = well fitted curve in the direction sought with a large enough effect; an effect the other way counts as inactive or inconclusive;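 note: rhodamine fluorescence freed from ubiquitin-rhodamine substrate followed over time; top concentration of the series differs between compounds; % is set by controls: 0 for no effect and ±100 for the full control effect; nearly all actives have a fitted effect of over 35% in size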); settings: purified USP1/UAF1, Ub-rhodamine cleavage fluorescence; series mostly up to 54.9 µM
Method in brief: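 USP1/UAF1 complex (1nM) preincubated with compound 15 min at room temperature, then Ub-Rho substrate (150nM final) added. Fluorescence read kinetically at 480/540 nm, 6 reads every 60 seconds. Buffer: 50mM HEPES pH 7.8, 0.5mM EDTA, 0.1 mg/ml BSA, 1mM TCEP, 0.01% Tween-20.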

[13] = target: Cytochrome P450 1A2 (Homo sapiens) (UniProt P05177); experiment: p450-cyp1a2 (AID 410; calls by dose curve; note: potency is the fitted concentration of half-maximal effect); settings: recombinant CYP1A2, luciferin-ME demethylation, luminescence; series mostly up to 57 µM
Method in brief: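 Human CYP1A2 (20nM) demethylated Luciferin-ME at its Km (100uM) in 100mM KPO4. After 10 min compound preincubation, NADPH regeneration ran the reaction 60 min at room temperature. Luciferin was read by luminescence, normalized to 57 uM furafylline.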

[14] = target: Cytochrome P450 3A4 (Homo sapiens) (UniProt P08684); experiment: qHTS Assay for Inhibitors and Substrates of Cytochrome P450 3A4 (AID 884; active = well fitted curve in the direction sought with a large enough effect; an effect the other way counts as inactive or inconclusive; note: potency is the fitted concentration of half-maximal effect; nearly all actives have a fitted effect of over 50% in size); settings: recombinant CYP3A4, Luciferin-PPXE luminescence; series mostly up to 57.1 µM
Method in brief: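 20 nM human CYP3A4 with 25 uM Luciferin-PPXE (at KM) in 200 mM KPO4, preincubated 10 min with compound; NADPH regeneration started a 60 min RT reaction. Luciferin detected by luminescence, normalized to 57 uM ketoconazole as full inhibition.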

[15] = target: Cytochrome P450 3A4 (Homo sapiens) (UniProt P08684); experiment: qHTS Assay for Activators of Cytochrome P450 3A4 (AID 885; active = well fitted curve in the direction sought with a large enough effect; an effect the other way counts as inactive or inconclusive; note: nearly all actives have a fitted effect of over 65% in size); settings: recombinant CYP3A4, Luciferin-PPXE luminescence, 60 min; series mostly up to 57.1 µM
Method in brief: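 20nM CYP3A4 + 25uM Luciferin-PPXE (=KM), 200mM KPO4; cpd 10 min RT; NADPH regen, 60 min RT; stop w/ detection buffer, 20 min; luminescence. Normalized to 57 uM ketoconazole.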

[16] = target: Cytochrome P450 2C19 (Homo sapiens) (UniProt P33261); experiment: qHTS Assay for Inhibitors and Substrates of Cytochrome P450 2C19 (AID 899; active = well fitted curve in the direction sought with a large enough effect; an effect the other way counts as inactive or inconclusive; note: potency is the fitted concentration of half-maximal effect; nearly all actives have a fitted effect of over 60% in size); settings: recombinant CYP2C19, luciferin-H EGE luminescence; series mostly up to 57.1 µM
Method in brief: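 In 50mM KPO4, the reaction held 5nM enzyme and KM-level (10uM) Luciferin-H EGE; it ran 60 min at 37C after NADPH regeneration and a 10 min compound preincubation. Luminescence values were scaled to 57uM ketoconazole as complete inhibition.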

[17] = target: Cytochrome P450 2D6 (Homo sapiens) (UniProt P10635); experiment: qHTS Assay for Inhibitors and Substrates of Cytochrome P450 2D6 (AID 891; active = well fitted curve in the direction sought with a large enough effect; an effect the other way counts as inactive or inconclusive; note: potency is the fitted concentration of half-maximal effect; nearly all actives have a fitted effect of over 60% in size); settings: recombinant CYP2D6, luciferin-ME EGE luminescence; series mostly up to 57.1 µM
Method in brief: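 Human CYP2D6 (5 nM) with 30 uM Luciferin-ME EGE (at Km) in 100 mM KPO4, compound preincubated 10 min, then NADPH regeneration system for 60 min at room temperature. Luciferin read by luminescence; normalized to 1.43 uM quinidine.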

[18] = measured here: cell count channel max response
[19] = measured here: lipid channel max response

Lysosomal acid glucosylceramidase (Homo sapiens), sequence (P04062 whole entry, looked up): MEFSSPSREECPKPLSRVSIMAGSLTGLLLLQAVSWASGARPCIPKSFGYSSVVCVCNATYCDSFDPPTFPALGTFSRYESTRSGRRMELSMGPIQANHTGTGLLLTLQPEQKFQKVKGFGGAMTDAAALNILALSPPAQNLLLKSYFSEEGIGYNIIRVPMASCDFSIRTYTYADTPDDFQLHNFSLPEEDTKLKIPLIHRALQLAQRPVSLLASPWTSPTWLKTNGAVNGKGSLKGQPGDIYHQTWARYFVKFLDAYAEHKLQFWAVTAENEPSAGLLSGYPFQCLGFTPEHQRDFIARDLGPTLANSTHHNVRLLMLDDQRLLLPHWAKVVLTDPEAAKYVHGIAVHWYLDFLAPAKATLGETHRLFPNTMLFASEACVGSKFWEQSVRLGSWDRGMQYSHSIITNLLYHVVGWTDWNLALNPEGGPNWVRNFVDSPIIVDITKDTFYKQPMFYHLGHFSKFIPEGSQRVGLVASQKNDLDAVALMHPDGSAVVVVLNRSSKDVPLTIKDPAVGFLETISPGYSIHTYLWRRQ
3',5'-cyclic-AMP phosphodiesterase 4B (Homo sapiens), sequence (Q07343 whole entry, looked up): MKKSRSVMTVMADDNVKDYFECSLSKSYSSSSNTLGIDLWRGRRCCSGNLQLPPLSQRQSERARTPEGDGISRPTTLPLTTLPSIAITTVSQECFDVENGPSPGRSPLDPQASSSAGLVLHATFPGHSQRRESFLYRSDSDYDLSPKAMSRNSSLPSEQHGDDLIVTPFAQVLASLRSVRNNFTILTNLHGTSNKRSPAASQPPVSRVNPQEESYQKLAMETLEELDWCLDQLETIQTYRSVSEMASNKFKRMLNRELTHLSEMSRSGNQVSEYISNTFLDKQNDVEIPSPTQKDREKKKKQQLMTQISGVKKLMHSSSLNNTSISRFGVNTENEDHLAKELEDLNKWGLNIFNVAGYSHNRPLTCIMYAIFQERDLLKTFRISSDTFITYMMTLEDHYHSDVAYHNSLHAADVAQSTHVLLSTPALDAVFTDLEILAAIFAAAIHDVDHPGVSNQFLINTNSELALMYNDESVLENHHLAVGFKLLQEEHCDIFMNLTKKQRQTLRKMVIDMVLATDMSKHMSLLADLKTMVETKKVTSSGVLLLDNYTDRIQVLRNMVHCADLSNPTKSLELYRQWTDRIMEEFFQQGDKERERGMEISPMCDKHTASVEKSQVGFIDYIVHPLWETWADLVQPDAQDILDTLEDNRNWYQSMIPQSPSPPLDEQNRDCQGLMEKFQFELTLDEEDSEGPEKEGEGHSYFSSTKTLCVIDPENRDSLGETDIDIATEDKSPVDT
Glucocorticoid receptor (Homo sapiens), sequence (P04150 whole entry, looked up, the tested form may be a part): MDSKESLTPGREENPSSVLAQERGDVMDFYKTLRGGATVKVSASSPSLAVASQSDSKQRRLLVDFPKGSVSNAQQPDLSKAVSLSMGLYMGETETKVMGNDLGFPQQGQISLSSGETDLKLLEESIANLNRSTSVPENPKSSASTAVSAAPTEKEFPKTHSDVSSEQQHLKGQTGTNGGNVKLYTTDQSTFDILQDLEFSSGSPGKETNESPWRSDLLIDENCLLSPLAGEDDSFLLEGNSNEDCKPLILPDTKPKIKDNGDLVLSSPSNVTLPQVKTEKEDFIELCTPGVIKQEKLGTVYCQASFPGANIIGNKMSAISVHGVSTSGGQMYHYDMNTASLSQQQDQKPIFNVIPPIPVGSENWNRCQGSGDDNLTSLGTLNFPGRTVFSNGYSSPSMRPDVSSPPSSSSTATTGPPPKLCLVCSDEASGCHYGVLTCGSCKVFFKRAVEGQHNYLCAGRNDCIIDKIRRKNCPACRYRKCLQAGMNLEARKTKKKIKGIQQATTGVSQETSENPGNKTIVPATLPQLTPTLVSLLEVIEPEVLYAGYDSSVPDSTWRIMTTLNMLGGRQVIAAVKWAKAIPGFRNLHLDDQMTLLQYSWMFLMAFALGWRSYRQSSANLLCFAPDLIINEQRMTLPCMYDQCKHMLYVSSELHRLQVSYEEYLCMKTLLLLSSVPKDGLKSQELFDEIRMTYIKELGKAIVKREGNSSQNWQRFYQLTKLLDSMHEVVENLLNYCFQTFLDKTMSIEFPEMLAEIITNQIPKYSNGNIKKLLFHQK
Cytochrome P450 3A4 (Homo sapiens), sequence (P08684 whole entry, looked up): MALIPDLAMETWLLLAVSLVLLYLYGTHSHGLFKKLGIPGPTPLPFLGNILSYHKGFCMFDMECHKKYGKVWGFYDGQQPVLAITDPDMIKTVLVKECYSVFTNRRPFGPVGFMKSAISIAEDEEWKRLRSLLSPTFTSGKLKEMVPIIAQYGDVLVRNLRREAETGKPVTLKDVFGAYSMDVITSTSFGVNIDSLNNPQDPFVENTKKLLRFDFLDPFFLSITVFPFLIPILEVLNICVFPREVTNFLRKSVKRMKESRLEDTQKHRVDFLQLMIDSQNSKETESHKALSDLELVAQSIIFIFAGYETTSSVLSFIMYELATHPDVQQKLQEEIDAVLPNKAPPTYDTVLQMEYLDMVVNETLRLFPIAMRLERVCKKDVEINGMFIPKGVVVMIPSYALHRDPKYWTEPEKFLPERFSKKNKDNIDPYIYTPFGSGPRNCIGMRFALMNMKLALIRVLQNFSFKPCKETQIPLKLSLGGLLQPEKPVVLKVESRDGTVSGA
Cytochrome P450 1A2 (Homo sapiens), sequence (P05177 whole entry, looked up): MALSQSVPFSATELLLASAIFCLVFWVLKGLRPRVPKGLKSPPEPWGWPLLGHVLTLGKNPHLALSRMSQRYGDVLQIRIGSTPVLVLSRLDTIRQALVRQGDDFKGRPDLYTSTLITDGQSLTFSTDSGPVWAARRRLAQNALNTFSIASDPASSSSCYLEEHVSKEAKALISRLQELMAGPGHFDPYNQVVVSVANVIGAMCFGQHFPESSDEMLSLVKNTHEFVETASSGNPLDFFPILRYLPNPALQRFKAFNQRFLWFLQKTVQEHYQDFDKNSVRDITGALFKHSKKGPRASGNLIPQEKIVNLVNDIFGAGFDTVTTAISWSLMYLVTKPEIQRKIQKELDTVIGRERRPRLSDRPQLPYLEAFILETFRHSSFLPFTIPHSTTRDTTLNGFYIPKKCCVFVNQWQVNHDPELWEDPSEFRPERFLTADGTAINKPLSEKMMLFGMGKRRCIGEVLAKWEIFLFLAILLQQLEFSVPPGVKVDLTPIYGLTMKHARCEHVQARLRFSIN
Ubiquitin carboxyl-terminal hydrolase 1 (Homo sapiens), sequence (O94782 whole entry, looked up): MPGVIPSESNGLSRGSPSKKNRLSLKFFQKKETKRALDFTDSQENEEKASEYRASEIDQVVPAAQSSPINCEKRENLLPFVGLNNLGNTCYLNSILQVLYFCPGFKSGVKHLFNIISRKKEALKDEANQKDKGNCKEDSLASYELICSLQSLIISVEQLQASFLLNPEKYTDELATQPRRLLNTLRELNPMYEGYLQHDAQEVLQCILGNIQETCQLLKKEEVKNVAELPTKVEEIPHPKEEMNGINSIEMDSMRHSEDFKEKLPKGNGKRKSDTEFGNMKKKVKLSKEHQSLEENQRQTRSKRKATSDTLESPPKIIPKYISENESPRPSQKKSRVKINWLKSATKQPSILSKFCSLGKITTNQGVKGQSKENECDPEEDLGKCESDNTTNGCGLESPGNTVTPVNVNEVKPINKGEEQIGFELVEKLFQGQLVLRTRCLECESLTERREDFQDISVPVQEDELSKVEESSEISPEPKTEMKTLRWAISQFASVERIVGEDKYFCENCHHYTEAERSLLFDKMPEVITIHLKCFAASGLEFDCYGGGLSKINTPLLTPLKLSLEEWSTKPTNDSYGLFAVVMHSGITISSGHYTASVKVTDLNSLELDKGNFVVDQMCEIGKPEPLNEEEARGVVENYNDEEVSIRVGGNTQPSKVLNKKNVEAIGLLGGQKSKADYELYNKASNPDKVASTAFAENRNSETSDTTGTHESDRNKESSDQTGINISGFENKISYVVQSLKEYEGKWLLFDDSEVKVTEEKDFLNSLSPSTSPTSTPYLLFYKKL
Cytochrome P450 2C19 (Homo sapiens), sequence (P33261 whole entry, looked up): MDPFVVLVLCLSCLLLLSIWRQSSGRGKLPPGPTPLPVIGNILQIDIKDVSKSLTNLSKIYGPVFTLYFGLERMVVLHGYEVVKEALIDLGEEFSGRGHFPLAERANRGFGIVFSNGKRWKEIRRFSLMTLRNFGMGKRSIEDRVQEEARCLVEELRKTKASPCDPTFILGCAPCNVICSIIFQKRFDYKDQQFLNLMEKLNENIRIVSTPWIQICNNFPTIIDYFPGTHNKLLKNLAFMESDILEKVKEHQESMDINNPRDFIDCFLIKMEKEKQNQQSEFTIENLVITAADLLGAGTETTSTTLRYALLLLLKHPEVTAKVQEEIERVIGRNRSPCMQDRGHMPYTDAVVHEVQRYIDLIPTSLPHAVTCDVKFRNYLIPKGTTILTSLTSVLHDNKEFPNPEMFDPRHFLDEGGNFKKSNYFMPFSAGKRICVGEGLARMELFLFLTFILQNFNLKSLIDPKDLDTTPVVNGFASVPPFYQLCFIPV
Cytochrome P450 2D6 (Homo sapiens), sequence (P10635 whole entry, looked up): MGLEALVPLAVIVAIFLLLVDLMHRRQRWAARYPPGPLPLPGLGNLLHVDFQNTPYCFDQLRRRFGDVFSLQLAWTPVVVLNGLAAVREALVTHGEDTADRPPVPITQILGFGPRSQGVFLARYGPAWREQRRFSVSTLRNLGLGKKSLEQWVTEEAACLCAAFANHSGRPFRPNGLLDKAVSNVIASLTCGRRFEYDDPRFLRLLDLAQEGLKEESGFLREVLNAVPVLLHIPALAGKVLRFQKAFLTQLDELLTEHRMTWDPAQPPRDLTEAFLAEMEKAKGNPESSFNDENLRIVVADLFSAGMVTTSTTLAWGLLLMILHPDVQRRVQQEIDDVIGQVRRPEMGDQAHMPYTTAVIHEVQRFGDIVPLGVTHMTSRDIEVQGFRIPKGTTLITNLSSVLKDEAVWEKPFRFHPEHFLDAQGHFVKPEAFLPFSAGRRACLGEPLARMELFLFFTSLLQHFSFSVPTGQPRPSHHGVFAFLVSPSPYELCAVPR

Cc1cccc(CNc2ccnc(-c3cccc(NS(C)(=O)=O)c3)n2)c1
Potency [1]: > 11.4 µM (inactive)
activity change, negative = inhibition [2]: -18.5% (inactive)
activity change, negative = inhibition [3]: 9.66% (inactive)
Potency [4]: > 46 µM (inactive)
Potency [5]: > 46 µM (inactive)
Potency [6]: inactive
Potency [7]: inactive
Potency [8]: inactive
outcome [9]: inactive
activity change, negative = inhibition [10]: 8.1% (inactive)
max response [10, 18]: 4.58%
max response [10, 19]: -1.23%

CN(C)Cc1ccccc1-c1ccc2ncnc(NCc3cccs3)c2c1
Potency [1]: > 11.4 µM (inactive)
activity change, negative = inhibition [2]: 4.22% (inactive)
activity change, negative = inhibition [3]: -20.1% (inactive)
activity, negative = inhibition [11]: -19.4% (inactive)
Potency [4]: > 46 µM (inactive)
Potency [5]: > 46 µM (inactive)
Potency [6]: inactive
Potency [8]: inactive
outcome [9]: inactive
activity change, negative = inhibition [10]: 7.62% (inactive)
max response [10, 18]: -0.921%
max response [10, 19]: 6.51%
Potency [12]: inactive

N#Cc1ccc(CN2CC3(CCN(C(=O)c4ccco4)CC3)C2)cc1
Potency [1]: > 11.4 µM (inactive)
activity change, negative = inhibition [2]: -7.09% (inactive)
activity, negative = inhibition [11]: 4.26% (inactive)
Potency [5]: > 46 µM (inactive)
Potency [6]: inactive
Potency [7]: inactive
activity change, negative = inhibition [10]: 4.77% (inactive)
max response [10, 18]: 18.6%
max response [10, 19]: 23.7%

CN(C)c1ccc(-c2ccc3ncnc(NCc4ccccc4)c3c2)cc1
Potency [1]: > 11.4 µM (inactive)
Potency [13]: 0.501 µM (active)
activity, negative = inhibition [11]: -1.76% (inactive)
Potency [4]: > 46 µM (inactive)
Potency [5]: > 46 µM (inactive)
Potency [7]: inactive
Potency [14]: 2.51 µM (active)
Potency [15]: inactive
Potency [16]: 7.94 µM (active)
outcome [9]: inactive
activity change, negative = inhibition [10]: 2.65% (inactive)
max response [10, 18]: -18.1%
max response [10, 19]: -15.6%

CS(=O)(=O)Nc1cccc(-c2nc(N3CCNCC3)c3ccccc3n2)c1
Potency [1]: > 11.4 µM (inactive)
activity change, negative = inhibition [2]: 5.71% (inactive)
activity, negative = inhibition [11]: 2.63% (inactive)
Potency [4]: > 46 µM (inactive)
Potency [5]: > 46 µM (inactive)
Potency [6]: inactive
Potency [7]: inactive
Potency [8]: inactive
outcome [9]: inactive
activity change, negative = inhibition [10]: 5.5% (inactive)
max response [10, 18]: 12.3%
max response [10, 19]: 18.5%
Potency [12]: inactive

COc1ccccc1CN1CCC2(CC1)CCN(C(=O)c1cc(C(F)(F)F)cc(C(F)(F)F)c1)CC2
Potency [1]: > 11.4 µM (inactive)
activity change, negative = inhibition [2]: -13.2% (inactive)
activity, negative = inhibition [11]: -3.31% (inactive)
Potency [5]: > 46 µM (inactive)
Potency [6]: inactive
Potency [7]: inactive
activity change, negative = inhibition [10]: 0.332% (inactive)
max response [10, 18]: -5.08%
max response [10, 19]: 1.32%

O=C(Nc1cccc(F)c1)N1CCC2(CC1)CCN(C(=O)c1cc(C(F)(F)F)cc(C(F)(F)F)c1)CC2
Potency [1]: > 11.4 µM (inactive)
activity change, negative = inhibition [2]: -6.27% (inactive)
activity, negative = inhibition [11]: 8.94% (inactive)
Potency [5]: > 46 µM (inactive)
Potency [7]: inactive
activity change, negative = inhibition [10]: -8.79% (inactive)
max response [10, 18]: -4.14%
max response [10, 19]: -9.94%

c1ccc(Nc2ncnc3ccc(-c4ccc5c(c4)OCO5)cc23)cc1
Potency [1]: > 11.4 µM (inactive)
Potency [13]: 0.251 µM (active)
activity, negative = inhibition [11]: 8.5% (inactive)
Potency [4]: > 46 µM (inactive)
Potency [5]: > 46 µM (inactive)
Potency [6]: inactive
Potency [14]: 2.51 µM (active)
Potency [15]: inactive
Potency [17]: 0.126 µM (active)
outcome [9]: inactive
activity change, negative = inhibition [10]: 5.31% (inactive)
max response [10, 18]: -12.2%
max response [10, 19]: -7.25%

O=C(c1ccco1)N1CCC2(CC1)CCN(c1ccncc1)CC2
Potency [1]: > 11.4 µM (inactive)
activity change, negative = inhibition [2]: -14.6% (inactive)
activity, negative = inhibition [11]: 11.2% (inactive)
Potency [5]: > 46 µM (inactive)
Potency [6]: inactive
Potency [7]: inactive
activity change, negative = inhibition [10]: 3.95% (inactive)
max response [10, 18]: -3.62%
max response [10, 19]: 0.777%

Cc1nc2cnc(N3CCNCC3)nc2n(C2CC2)c1=O
Potency [1]: > 11.4 µM (inactive)
activity change, negative = inhibition [2]: 5.94% (inactive)
activity change, negative = inhibition [3]: 3.04% (inactive)
activity, negative = inhibition [11]: -7.48% (inactive)
Potency [4]: > 9.22 µM (inactive)
Potency [5]: > 46 µM (inactive)
Potency [6]: inactive
Potency [7]: inactive
activity change, negative = inhibition [10]: 0.607% (inactive)
max response [10, 18]: 18.2%
max response [10, 19]: 19.1%

COc1ccc(C(=O)N2CCC3(CC2)CN(c2ccccn2)C3)cc1
Potency [1]: > 11.4 µM (inactive)
activity change, negative = inhibition [2]: 3.74% (inactive)
activity change, negative = inhibition [3]: -14.4% (inactive)
activity, negative = inhibition [11]: -24.1% (inactive)
Potency [5]: > 46 µM (inactive)
Potency [6]: inactive
Potency [7]: inactive
activity change, negative = inhibition [10]: 6.8% (inactive)
max response [10, 18]: 15.9%
max response [10, 19]: 29.6%

COc1ccc(NC(=O)N2CCC3(CC2)CCN(C(=O)c2cc(C(F)(F)F)cc(C(F)(F)F)c2)CC3)cc1
Potency [1]: > 11.4 µM (inactive)
activity change, negative = inhibition [2]: -5.96% (inactive)
activity, negative = inhibition [11]: -5.72% (inactive)
Potency [5]: > 46 µM (inactive)
Potency [6]: inactive
Potency [7]: inactive
activity change, negative = inhibition [10]: -8% (inactive)
max response [10, 18]: 3.79%
max response [10, 19]: -1.48%
